In general, inhibition refers to the change of the read-out against control, counted positive when it falls.

The campaign covered roughly 330,000 compounds. About 5,800 (1.8%) were called active. The sample holds actives, similar compounds and a random draw of the others, so the mix is not that of the screen. A number with no mark means an inactive call.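 How the source made its calls: active means inhibition above about 50% at the single tested dose (limit read from the data); inactive means the rest.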

The target of the assay is Sentrin-specific protease 6 (Homo sapiens) (UniProt Q9GZR1). The assay is described as follows: inhibition of human SENP6 catalytic domain – biochemical, luminescence, uHTS, primary screen (AID 2599).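 Further: plate controls were DMSO wells with enzyme for no effect and DMSO wells lacking enzyme for full effect.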 Particulars: Recombinant SENP6 catalytic domain, aminoluciferin luminescence; at 10 µM; hits give high values.
Sentrin-specific protease 6 (Homo sapiens), sequence (Q9GZR1 628-1112 limits assumed): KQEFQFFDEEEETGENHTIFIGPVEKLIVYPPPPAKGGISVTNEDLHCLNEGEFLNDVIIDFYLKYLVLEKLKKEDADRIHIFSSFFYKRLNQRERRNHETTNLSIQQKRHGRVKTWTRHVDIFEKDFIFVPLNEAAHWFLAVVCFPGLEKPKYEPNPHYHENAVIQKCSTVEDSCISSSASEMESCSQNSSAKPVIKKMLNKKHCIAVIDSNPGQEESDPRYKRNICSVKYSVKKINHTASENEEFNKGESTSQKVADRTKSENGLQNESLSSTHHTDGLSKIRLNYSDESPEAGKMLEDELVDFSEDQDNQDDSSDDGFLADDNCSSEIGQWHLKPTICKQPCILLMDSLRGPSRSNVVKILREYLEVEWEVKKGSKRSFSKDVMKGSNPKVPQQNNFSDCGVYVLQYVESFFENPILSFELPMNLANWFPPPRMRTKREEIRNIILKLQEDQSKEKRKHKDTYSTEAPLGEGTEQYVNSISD
On to `O=C(/C=C/c1ccco1)NC(=S)Nc1ccccc1Br`, for which the inhibition is 6.12%.
To `CCC(CO)Oc1cc(NCc2ccccc2)c2ncn(C3CCCC3)c2c1` (stereo not given) belongs 1.75%.
With `O=C(Nc1ccccc1Cl)Nc1cccc2cccnc12` the figure was 58.1% (active); with `CCOc1ccc(NC(=O)CCC(=O)NNC(=O)NC2CCCCC2)cc1`, -9.85%; with `Cc1ccc(CNC(=O)CC2Sc3ccccc3NC2=O)cc1` (stereo not given), -4.12%.
To `Cc1ccc(/C=N/NC(=O)c2sccc2OCc2ccc(F)cc2)cc1` belongs -36.4%; to `CS(=O)(=O)N(CC(=O)NC1CCCC1)Cc1ccc(F)cc1`, -6.07%; to `CC(=NCc1ccco1)c1c(C(F)(F)F)[nH]n(-c2nc3ccccc3s2)c1=O`, 97.8% (active).
For `COc1ccccc1CN(C)C(=O)c1cc2ccccc2o1`, the inhibition is -15.1%.
With `CC(NC(=O)Nc1cccc([N+](=O)[O-])c1)c1ccc2c(c1)OCO2` (stereo not given) the figure was -3.48%; with `Cc1ccc(S(=O)(=O)N(C)CC(=O)OCC(=O)N2CC(=O)Nc3ccccc32)cc1`, -8.14%.
For the compound `CCc1ccc(Oc2coc3cc(O)ccc3c2=O)cc1`, the inhibition was 14%.
To `O=C(Nc1cc2ccccc2oc1=O)C1CCCCC1` belongs 62.5% (active); to `CCOC(=O)C1(Cc2cccc(OC)c2)CCCN(S(=O)(=O)c2cccnc2)C1` (stereo not given), -9.47%; to `COc1cc(/C=N/NC(=O)c2ccc(N3CCCC3=O)cc2)ccc1O`, -7.53%.
With `COc1cc(OC)c(NC(=O)C2CCCN2C(=O)OCc2ccccc2)cc1Cl` (stereo not given) the figure was -8.31%.
To `O=C(c1cccc(F)c1)N1CCN(c2ccc([N+](=O)[O-])c3cccnc23)CC1` belongs 13.7%.
For `O=C1C2C3C=CC(C3)C2C(=O)N1c1ccc(-c2nc3ccccc3c(=O)o2)cc1` (stereo not given), the inhibition was -7.9%.
As to `CSc1nnc2ccc(-c3ccc(C)cc3)nn12`, the inhibition is -11.1%.
To `COc1ccc(C(=O)NCC2CCCCC2)cc1S(=O)(=O)N1CCCC1` belongs -0.795%; to `O=C(Nc1ccc(-c2csc(Nc3cccc(C(F)(F)F)c3)n2)cc1)c1cccc(C(F)(F)F)c1`, -9.78%; to `O=C(Nc1nc2ccc([N+](=O)[O-])cc2s1)c1ccncc1`, 91.5% (active).
With `Cc1cc(NC(=O)OC(C)C)ccc1-c1ccc(NC(=O)OC(C)C)cc1C` the figure was -24.2%; with `CN1C(=O)/C(=N/OC(=O)c2ccccc2Br)c2ccccc21`, 20.2%; with `O=C(O)Cc1ccc(NC(=O)Nc2cccc3ccccc23)cc1`, -11.3%.
To `Cc1ccc(S(=O)(=O)Nc2nc3ccccc3nc2N2CCc3ccccc3C2)cc1` belongs 72.3% (active); to `COc1ccc(OC)c(S(=O)(=O)Nc2c(C)nn(C)c2C)c1`, -2.99%; to `CC(OC(=O)CN1C(=O)COc2ccccc21)C(=O)NCc1ccc(F)cc1` (stereo not given), -3.56%.
Consider `CC1=NN(C(N)=S)C(=O)C1N=Nc1cc(Cl)ccc1Cl` (stereo not given), for which the inhibition is 67.7% (active).
Take `O=C1NNC(c2ccccc2)=N/C1=C\c1ccc(Cl)cc1`: the inhibition was 29.3%.
With `FC(F)(F)c1ccnc(Oc2ccc(C3=NCCS3)cc2)c1` the figure was 74.8% (active).
`COc1cccc(C(=O)Nc2nc3ccc(S(C)(=O)=O)cc3s2)c1`: the inhibition is 89.1% (active).
With `Fc1cccc(Cl)c1COc1ccc(-c2nnco2)cc1` the figure was -29.1%; with `S=C(Nc1cccc(Br)c1)N1CCn2cccc2C1c1cccnc1` (stereo not given), -5.73%; with `CCCCN(C(=O)COc1ccc(NC(C)=O)cc1)C1CCS(=O)(=O)C1` (stereo not given), -10.3%.
Turning to `O=C(Nc1ccn(Cc2ccccc2F)n1)c1ccc(COc2ccc(Cl)cc2Cl)o1`, the inhibition was 25.5%.
With `CC1(C)Cc2c(sc3nc4n(c(=N)c23)CCCCC4)CO1` the figure was -4.65%; with `COc1cc(OC)cc(C(=O)OCC(=O)Nc2ccc(F)cc2F)c1`, 3.41%; with `Clc1ccc(-c2csc(-c3ccncc3)n2)cc1`, -16.8%.
With `COc1cccc(C(=O)Nc2ccc(NC(=O)c3ccco3)cn2)c1` the figure was 64.1% (active); with `COc1cc(C(=O)NCc2ccc3c(c2)cc(C)n3C)cc(OC)c1OC`, 1.27%.
To `CN(C)c1ccc(NC(=O)CN2C3CCCC2CC(NC(=O)c2ccccc2)C3)cc1` (stereo not given) belongs -8.69%; to `CCNC(=S)N1CCN(S(=O)(=O)c2ccc(Cl)s2)CC1`, -2.28%.
In the case of `Cc1ccc(N2C(=O)C3C4C=CC(CC4)C3C2=O)cc1Cl` (stereo not given), the inhibition is 14.5%.
To `CC1CCCC(C)N1C(=O)COC(=O)COc1ccccc1C#N` (stereo not given) belongs -21.9%; to `CC1(C)CC(=O)C=C(NCc2ccncc2)C1`, 11.9%; to `Fc1ccc(COc2cccc(-c3n[nH]c(=S)o3)c2)cc1`, -20.2%.
To `O=C(Nc1ccncc1)c1ccccc1[N+](=O)[O-]` belongs -15.3%; to `CC(C)n1cnc2c(NCc3ccccc3)cc(N[C@@H](CO)Cc3ccccc3)cc21`, 75.8% (active).
With `Cc1cc(C)nc(-n2nc(C)cc2NC(=O)c2ccc(F)cc2F)n1` the figure was 6.48%.
Turning to `CCN(CC)c1ccc(C(=O)OCC(=O)c2ccco2)cc1`, the inhibition is -14.3%.
With `CCCCCc1ccc(-c2ccc(OCC)cc2)nc1`, the inhibition was -5.2%.
Consider `CCOC(=O)c1cnc2sccn2c1=O`, for which the inhibition was -5.45%.
As for `O=C(c1ccc2ccccc2n1)N1CCN(c2ccccc2Cl)CC1`, the inhibition is 5.78%.
With `O=C(O)c1cccc(N=NN2CCCCCC2)c1` the figure was 90.2% (active); with `Cc1c(C(=O)NCCN(C)C)oc2ccc(S(=O)(=O)N3CCCC3)cc12`, 4.61%; with `CN(Cc1c(F)cccc1Cl)C(=O)CNC(=O)c1ccc2c(c1)OCO2`, -13.3%.
For the compound `Nc1c(N(CCCO)C(=O)C2CCCC2)c(=O)[nH]c(=O)n1Cc1ccccc1`, the inhibition is -9.42%.
With `Cc1ccc(-c2nc3ccccc3[nH]2)cc1N` the figure was 91% (active); with `COc1cc(C(=O)NCC2(c3ccccc3)CCCC2)ccc1OC(C)C`, 2.81%.
To `Cc1ccc(NC(=O)[C@H](Cc2ccccc2)NC(=O)C2CCNCC2)cc1` belongs -5.94%; to `CC(C)C(NS(=O)(=O)c1cccs1)C(=O)Nc1nc(C(C)(C)C)cs1` (stereo not given), -11.7%; to `Oc1ccccc1-c1cc(-c2ccc(Cl)cc2)n[nH]1`, 89.2% (active).
With `CCOc1ncccc1C(=O)Nc1ccc(S(=O)(=O)Nc2nc(C)cc(C)n2)cc1` the figure was -19.1%.
On to `Cc1cc(NC(=O)c2ccccc2C)no1`, for which the inhibition is -1.58%.
With `O=C1CCC(=O)N1c1ccc(NCCc2ccccc2F)c([N+](=O)[O-])c1` the figure was 11.8%.
`O=C(Oc1ccc(-c2nc(-c3ccccn3)no2)cc1)c1ccccc1`: the inhibition was 97.9% (active).
Consider `COc1ccc(/C=N/n2c(C)cc(C)cc2=O)cc1`, for which the inhibition was -12.1%.
With `CCN(CC)C(=O)CSc1ncnc2c1cnn2-c1ccccc1` the figure was 22.4%.
Regarding `CSCCC(NC(=O)c1ccccc1)C(=O)N1CCN(Cc2ccc(Cl)cc2)CC1` (stereo not given), the inhibition was -6.84%.
To `O=C(CC1C(=O)NCCN1C(=O)c1ccc([N+](=O)[O-])cc1)Nc1cccc(Cl)c1` (stereo not given) belongs -13.3%; to `O=C(Nn1c(-c2ccc(Cl)cc2)nc2ccccc2c1=O)c1cccnc1Cl`, 1.41%.
With `Cc1nonc1NC(=O)c1oc2ccccc2c1C` the figure was 2.56%.
To `CCCCCC(O)(CCN1CCCCC1)c1ccccc1` (stereo not given) belongs 5.63%; to `c1ccc(-n2nnnc2NC2CCCCCC2)cc1`, -14.3%; to `Cc1ccccc1C(=O)Nc1ccc(N2CCCCCC2)cc1`, 72.7% (active).
`O=C(Cc1ccsc1)N1CCN(S(=O)(=O)c2cc(C(F)(F)F)cc(C(F)(F)F)c2)CC1`: the inhibition is -12.7%.
For `O=C(Nc1cccc(NC(=O)c2cccc(F)c2)c1)c1ccccc1`, the inhibition is -18.8%.
To `N/C(=N\OC(=O)CC1CCCCC1)c1ccccc1` belongs 40.3%.
In the case of `O=c1ccc(S(=O)(=O)N2CCCC2)cn1Cc1nc(-c2ccccc2)no1`, the inhibition is -10.4%.
To `CC(Sc1nnc(COc2ccccc2)n1-c1ccccc1)C(=O)O` (stereo not given) belongs -16.5%; to `Cc1cccc(OC(=O)c2sc3ncn(C)c(=O)c3c2C)c1`, 52.6% (active).
To `COc1ccc(C)cc1S(=O)(=O)Nc1cccc(Cl)c1Cl` belongs -4.81%; to `COc1ccc(CC(NC(C)=O)C(=O)NC2CCN(C(=O)C3CC3)CC2)cc1OC` (stereo not given), -9.43%.
To `CCOC(=O)C(NC(C)=O)C(=O)Nc1ccc(OC)cc1` (stereo not given) belongs 4.26%; to `CN(C)c1ccc(-c2nnc(-c3cccnc3)o2)cc1`, 14.7%; to `CCCCCc1ccc(-c2cn(Cc3ccc4ccccc4c3)nn2)cc1`, -16.8%.
Take `O=C(N/N=C/c1cccnc1)c1ccc(NC(=O)c2ccc(F)cc2)cc1`: the inhibition is -21.5%.
With `CC(NC(=O)c1cccc(S(=O)(=O)N2CCc3ccccc3C2)c1)c1ccco1` (stereo not given) the figure was -17.8%.
Take `CCOc1ccc(NC(=S)N2CCC(NC(=O)c3ccccc3)CC2)cc1`: the inhibition was -17.6%.
To `CC(C)Sc1ncnc2c1cnn2-c1ccccc1` belongs 38.9%; to `c1csc(-c2nc(-c3ccncc3)no2)c1`, 60.3% (active); to `CCOC(=O)c1cc(C)sc1NC(=O)C1CCC1`, -29.2%.
To `CC(C)=C(NC(=O)c1ccccc1)C(=O)N/N=C(\C)c1ccccc1O` belongs -21.8%; to `N#CCc1c(C#N)c(N)nc(N2CCCC2)c1C#N`, -5.83%; to `CC(=O)Oc1ccc2c(c1)C(=O)c1ccccc1C2=O`, 55% (active).
Consider `Fc1ccc2nc(N3CCCCC3)sc2c1`, for which the inhibition is 89.5% (active).
In the case of `Cc1ccn(-c2cccc(-n3ccc(C)n3)n2)n1`, the inhibition is -0.107%.
To `O=C(Nc1ccn(Cc2ccccc2)n1)c1n[nH]c([N+](=O)[O-])c1Cl` belongs 98.2% (active); to `COc1cccc(NC(=O)Cn2cnc3sc(C)c(S(=O)(=O)N4CCN(C)CC4)c3c2=O)c1`, 10.7%.

For the origin of these results see PubChem BioAssay AID2599 (Sanford-Burnham Center for Chemical Genomics, 2010).
